The nature of test [1]: stimulators of nuclear beta-catenin in C2C12, primary screen, imaging, WNT3A-conditioned medium, mouse C2C12, NPC library (AID 1117326; in the data active = nuclear beta-catenin stimulation mostly above about 4.2%, no sharp cut-off; inactive = mostly below about 10%; note: reference of the scale not given here). Particulars: stronger effect = higher value.
Test [2] in a line: stimulators of insulin release from INS-1E, primary screen, cell-based, 5 mM glucose, NPC library (AID 1117329;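 active = compound raises insulin release from rat beta cells at 5 mM glucose, no numeric limit stated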; note: reference of the scale not given here). Particulars: rat INS-1E insulin secretion, at 10 µM, stronger effect = higher value.
Test [3] in a line: growth inhibition of GSK3B-pretreated HCT116 cells – cell-based, CellTiter-Glo, 0.2 to 20 µM (AID 1117336;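 active = compounds lowering colon cancer cell viability after pretreatment blocking the GSK3B kinase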). Particulars: HCT116 viability after GSK3B inhibitor, at 20 µM, stronger effect = higher value. In general terms: Cellular ATP, detected with luciferase, serves as a proxy for viable cell number.
Test [4] in a line: inhibition of endothelial tube formation, primary screen, imaging, VEGF stimulated, CD31 staining, tube area, NPC library (AID 1117340;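 active = compound that reduces growth-factor-driven endothelial tube area in a mixed cell culture, no cutoff stated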). Particulars: VEGF-stimulated ADSC/ECFC co-culture, at 10 µM, stronger effect = higher value.
Test [5] can be described thus: glucagon-like peptide 1 release enhancers, primary assay, NCI-H716 cell line, NPC library (AID 1117341). Note: reference of the scale not given here. Particulars: NCI-H716 cells, at 10 µM, stronger effect = higher value.
A short description of test [6]: HCT116 colon cancer cell growth inhibition, primary screen, CellTiter-Glo luminescence, NPC library (AID 1117342;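 active = compounds that lower survival of HCT116 colon cancer cells in the luminescence readout, no numeric limit stated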). The settings on record: at 20 µM (top of the series).
Test [7] can be described thus: CellTiter-Glo luminescent readout of SW480 viability loss, NPC library primary (AID 1117343;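 active = compounds that lower viability of the colon cancer cells in the luminescence readout, with no numeric limit stated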). Particulars: CellTiter-Glo luminescence; at 20 µM (top of the series).
Test [8] in a line: decreased DLD-1 cellular survival, CellTiter-Glo luminescent readout, NPC compound collection, primary HTS (AID 1117346;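 active = compounds that lower survival of DLD-1 colon cancer cells in the luminescence readout, no cutoff given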). The settings on record: DLD-1 viability, CellTiter-Glo luminescence; at 20 µM (top of the series).

The source made the active and inactive calls.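 Rule for the calls, unless noted: active = compound raises GLP1 secretion from the human gut endocrine cells, with no numeric limit stated; inactive = the rest.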

With `COc1ccc([C@@H]2CC(=O)c3c(O)cc(O[C@@H]4O[C@H](CO[C@@H]5O[C@@H](C)[C@H](O)[C@@H](O)[C@@H]5O)[C@@H](O)[C@H](O)[C@@H]4O)cc3O2)cc1O`, the nuclear beta-catenin stimulation in test [1] (at 10 µM) was 1.6% (inactive); in test [1] (stimulation, at 2 µM), 2.4%. The insulin secretion stimulation in test [2] was -0.9% (inactive). Besides, the viability decrease in test [3] is -10.2% (inactive). Besides, the tube area decrease in test [4] was -4.7% (inactive). In addition, the GLP1 secretion stimulation in test [5] was -1% (inactive). Moreover, the inhibition of viability in test [6] was -1.6% (inactive). Further, the viability decrease (inhibition) in test [7] is -2.4% (inactive); in test [8], 41.4% (inactive).

For the molecule `CC(=O)Nc1ccc(OC(=O)c2ccccc2OC(C)=O)cc1`, the nuclear beta-catenin stimulation was 0.6% (inactive) in test [1] (at 10 µM) and 14% in test [1] (stimulation, at 2 µM). Besides, the insulin secretion stimulation in test [2] is 4.1% (inactive). In addition, the viability decrease in test [3] is 0.8% (inactive). The tube area decrease in test [4] is -15.2% (inactive). Moreover, the GLP1 secretion stimulation in test [5] is -1.2% (inactive). The inhibition of viability in test [6] is -5.8% (inactive). The figures for the viability decrease (inhibition) in test [7] and in test [8] were -3% (inactive) and -10.1% (inactive), respectively.

For `CC(C)C(=O)OCc1cccc(OC(=O)[C@@H]2N3C(=O)[C@@H](NC(=O)Cc4ccccc4)[C@H]3SC2(C)C)c1`, the nuclear beta-catenin stimulation in test [1] (at 10 µM) was 0.9% (inactive); in test [1] (stimulation, at 2 µM), -0.1%. Further, in test [2], the insulin secretion stimulation is 2.2% (inactive). Also, the viability decrease in test [3] was 117% (active). The tube area decrease in test [4] was -4.7% (inactive). The GLP1 secretion stimulation in test [5] is 3.4% (inactive). Besides, the inhibition of viability in test [6] is 123% (active). In addition, the figures for the viability decrease (inhibition) in test [7] and in test [8] were 60.1% (active) and 10.1% (inactive), respectively.

As to `CCCCS(=O)(=O)N[C@@H](Cc1ccc(OCCCCC2CCNCC2)cc1)C(=O)O`, the nuclear beta-catenin stimulation in test [1] (at 10 µM) is 1.1% (inactive); in test [1] (stimulation, at 2 µM), -1.6%. Besides, the insulin secretion stimulation in test [2] is 0.7% (inactive). The viability decrease in test [3] is 96.5% (active). In test [4], the tube area decrease was -5.9% (inactive). For the same molecule, the GLP1 secretion stimulation in test [5] is 5.3% (inactive). For the same molecule, in test [6], the inhibition of viability was 72.5% (active). Besides, the values for the viability decrease (inhibition) in test [7] and in test [8] were 64.5% (active) and 50.1% (active), respectively.

Consider `CCn1ccc(NS(=O)(=O)c2ccc(N)cc2)nc1=O`, for which the nuclear beta-catenin stimulation is 1.9% (inactive) in test [1] (at 10 µM) and 1.4% in test [1] (stimulation, at 2 µM). Also, in test [2], the insulin secretion stimulation is 3.4% (inactive). The viability decrease in test [3] was -22.1% (inactive). In addition, the tube area decrease in test [4] was 11.6% (inactive). Further, the GLP1 secretion stimulation in test [5] was 2.7% (inactive). The inhibition of viability in test [6] is -54.2% (inactive). For the same molecule, the viability decrease (inhibition) in test [7] was -2.8% (inactive); in test [8], -26.4% (inactive).

As to `CNC(=O)c1c(I)c(NC(=O)CCCCC(=O)Nc2c(I)c(C(=O)O)c(I)c(C(=O)NC)c2I)c(I)c(C(=O)O)c1I`, the nuclear beta-catenin stimulation in test [1] (at 10 µM) was -0.7% (inactive); in test [1] (stimulation, at 2 µM), 2.2%. Besides, in test [2], the insulin secretion stimulation was -0.3% (inactive). Further, the viability decrease in test [3] is -17.5% (inactive). The tube area decrease in test [4] was -0.8% (inactive). Also, in test [5], the GLP1 secretion stimulation was -0.4% (inactive). Also, the inhibition of viability in test [6] is 9.4% (inactive). The viability decrease (inhibition) is -3.6% (inactive) in test [7] and -2.4% (inactive) in test [8].

On to `CC(C)(Oc1ccc(Cl)cc1)C(=O)OCCCOC(=O)C(C)(C)Oc1ccc(Cl)cc1`, for which the nuclear beta-catenin stimulation is 0.7% (inactive) in test [1] (at 10 µM) and 2.2% in test [1] (stimulation, at 2 µM). Besides, the insulin secretion stimulation in test [2] is 0.5% (inactive). In addition, in test [3], the viability decrease was 11% (inactive). Moreover, in test [4], the tube area decrease is 2.3% (inactive). Moreover, the GLP1 secretion stimulation in test [5] was -0.1% (inactive). Also, the inhibition of viability in test [6] is 5.6% (inactive). Besides, the results for the viability decrease (inhibition) in test [7] and in test [8] were 8.9% (inactive) and 4% (inactive), respectively.

For `O=C(CCCN1CCN(c2ccc(F)cc2)CC1)NC1c2ccccc2CSc2ccccc21` (stereo unspecified), the nuclear beta-catenin stimulation in test [1] (at 10 µM) is 1.8% (inactive); in test [1] (stimulation, at 2 µM) it was 1.3%. Also, the insulin secretion stimulation in test [2] was -0.2% (inactive). Besides, the viability decrease in test [3] is 53.5% (active). Besides, the tube area decrease in test [4] was 32.7% (inactive). For the same molecule, in test [5], the GLP1 secretion stimulation was 3.7% (inactive). In addition, in test [6], the inhibition of viability is 47.5% (inactive). Besides, the viability decrease (inhibition) was 27.4% (inactive) in test [7] and 14.8% (inactive) in test [8].

`O=C(O)c1ccc(OCCCOc2ccc(C(=O)O)cc2)cc1`: the nuclear beta-catenin stimulation in test [1] (at 10 µM) was 1.9% (inactive); in test [1] (stimulation, at 2 µM), 0.7%. The insulin secretion stimulation in test [2] is 3.2% (inactive). Further, the viability decrease in test [3] is -0.8% (inactive). In test [4], the tube area decrease is -2.8% (inactive). For the same molecule, the GLP1 secretion stimulation in test [5] was -1.8% (inactive). Further, the inhibition of viability in test [6] was -0.8% (inactive). Moreover, the viability decrease (inhibition) in test [7] was 5.3% (inactive); in test [8], -6.3% (inactive).

With `COc1ccc2cc(Br)ccc2c1`, the nuclear beta-catenin stimulation in test [1] (at 10 µM) was -0.6% (inactive); in test [1] (stimulation, at 2 µM), -0.3%. The insulin secretion stimulation in test [2] was 0.9% (inactive). For the same molecule, the viability decrease in test [3] is -1.1% (inactive). In test [4], the tube area decrease is 3.3% (inactive). Also, in test [5], the GLP1 secretion stimulation is -5% (inactive). In addition, the inhibition of viability in test [6] is -2.2% (inactive). Further, the viability decrease (inhibition) in test [7] was -5.1% (inactive); in test [8], -6% (inactive).

Regarding `COc1cc(C(=O)N2CCCCCCC2)cc(OC)c1OC`, the nuclear beta-catenin stimulation in test [1] (at 10 µM) is 0.9% (inactive); in test [1] (stimulation, at 2 µM), -1.2%. In test [2], the insulin secretion stimulation was 5% (inactive). In test [3], the viability decrease is -2.3% (inactive). The tube area decrease in test [4] is -2.6% (inactive). Moreover, the GLP1 secretion stimulation in test [5] was 2.6% (inactive). In test [6], the inhibition of viability is 17.8% (inactive). The viability decrease (inhibition) in test [7] was -7.8% (inactive); in test [8], 7.8% (inactive).

As to `O=C1CCCc2c(O)cccc21`, the nuclear beta-catenin stimulation in test [1] (at 10 µM) was 1.1% (inactive); in test [1] (stimulation, at 2 µM) it was 2.2%. In addition, the insulin secretion stimulation in test [2] is 0.3% (inactive). Also, the viability decrease in test [3] was 1% (inactive). For the same molecule, in test [4], the tube area decrease is 19.3% (inactive). For the same molecule, the GLP1 secretion stimulation in test [5] was 2.2% (inactive). In test [6], the inhibition of viability was 11.4% (inactive). For the same molecule, the viability decrease (inhibition) is 12.5% (inactive) in test [7] and -7.2% (inactive) in test [8].

`CC(C)=CCNc1ncnc2c1ncn2[C@@H]1O[C@H](CO)[C@@H](O)[C@H]1O`: the nuclear beta-catenin stimulation in test [1] (at 10 µM) was 4.6% (inactive); in test [1] (stimulation, at 2 µM), 1.9%. Also, in test [2], the insulin secretion stimulation was 1.8% (inactive). For the same molecule, the viability decrease in test [3] was 109% (active). In addition, the tube area decrease in test [4] was 106% (active). In addition, the GLP1 secretion stimulation in test [5] is 0.8% (inactive). Moreover, in test [6], the inhibition of viability is 111% (active). The viability decrease (inhibition) in test [7] was 110% (active); in test [8] it was 101% (active).

In the case of `CCOC(=O)c1cccc(N)c1`, the nuclear beta-catenin stimulation is -0.3% (inactive) in test [1] (at 10 µM) and -1.1% in test [1] (stimulation, at 2 µM). Moreover, the insulin secretion stimulation in test [2] is 1.3% (inactive). For the same molecule, the viability decrease in test [3] is 4.6% (inactive). The tube area decrease in test [4] was -29.7% (inactive). Further, the GLP1 secretion stimulation in test [5] is -4.7% (inactive). Besides, the inhibition of viability in test [6] is -7.9% (inactive). Besides, the viability decrease (inhibition) in test [7] was 35.4% (inactive); in test [8] it was 4.45% (inactive).

The values above are taken from PubChem BioAssay.
